Bioassay records (PubChem)
DRD3 antagonist = antagonists of human D3 dopamine receptor; P35462; D3R cells, DiscoveRx beta-arrestin luminescence, antagonist mode; hits give low values; max response, negative = inhibition, %; actives 2.5% (n = 360,000); AID 652054; in the data active means max response below about -50%; inconclusive means no clear call, values can overlap the other calls; further: on the % scale 0 is the no-effect control and ±100 the full control effect
Target sequence (P35462 whole entry, looked up): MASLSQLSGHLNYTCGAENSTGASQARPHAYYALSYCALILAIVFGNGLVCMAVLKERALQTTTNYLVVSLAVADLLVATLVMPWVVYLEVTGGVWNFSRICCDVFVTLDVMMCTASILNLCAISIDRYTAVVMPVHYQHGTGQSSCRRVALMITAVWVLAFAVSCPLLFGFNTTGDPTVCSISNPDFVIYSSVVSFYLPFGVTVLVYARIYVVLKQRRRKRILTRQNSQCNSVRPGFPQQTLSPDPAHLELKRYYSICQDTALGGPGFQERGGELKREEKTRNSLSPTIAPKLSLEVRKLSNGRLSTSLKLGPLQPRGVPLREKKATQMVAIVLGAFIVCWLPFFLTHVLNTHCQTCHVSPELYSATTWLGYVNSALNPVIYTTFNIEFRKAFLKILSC
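Cells plated overnight at 1500 cells/well, then exposed to library compounds with dopamine controls for 90 minutes at 37 degrees C. DiscoveRx reagent added for 30–60 minutes at room temperature; luminescence read, quantitative HTS format.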
D1 antag = antagonists of human D1 dopamine receptor; P21728; HEK293 TREx D1 cells, calcium flux, dopamine EC80; hits give low values; activity change, negative = inhibition, % at 10 µM; actives 3.2% (n = 360,000); AID 504652; in the data active means activity change below about -30%; further: on the % scale 0 is the no-effect control and ±100 the full control effect
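HEK293 T-REx cells expressing inducible, force-coupled D1 receptor; no-wash Ca dye, 30–90 min RT. Cmpd → 180 s read at 1 Hz → EC80 DA → 180 s read.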
D1 potentiator = human D1 dopamine receptor positive modulation; P21728; actives 0.036% (n = 360,000); potentiation, % at 10 µM; HEK293 TREx D1 cells, calcium flux, dopamine EC20 potentiation; in the data active means potentiation above about 30%; further: 0% is about no effect
D1 ag = human D1 receptor agonism; P21728; HEK293 T-REx D1 cells, calcium flux, agonist mode; activation, % at 2 µM; actives 1% (n = 360,000); AID 504660; in the data active means activation above about 30%; further: 0% is about no effect
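Inducible HEK293 T-REx D1 cells, force-coupled to calcium signalling, were plated at 4000 cells/well with tetracycline and held overnight at 30 C. After no-wash calcium dye loading, compound-evoked calcium rise over 180 s flagged agonists.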
D3 ag = D3 dopamine receptor (human) agonism; P35462; D3R DiscoveRx beta-arrestin cells, luminescence, 90 min; max activation, %; actives 0.58% (n = 410,000); AID 652048; in the data active means max activation above about 30%; further: 0% is about no effect
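Cells at 1500/well, incubated overnight, then treated with pinned compounds (dopamine as control) for 90 min at 37 degrees C. DiscoveRx reagent added for 30 - 60 minutes at room temperature; luminescence read.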
* marks the source's active call; other numbers are inactive results; ? = inconclusive; / = not tested or not shown; ! = not active in a repeat. An excerpt weighted towards active compounds, which were near 6% of everything screened.

SMILES	DRD3 antagonist	D1 antag	D1 potentiator	D1 ag	D3 ag
COc1ccc(N(C(C)C(=O)NN=C2CCCC2)S(C)(=O)=O)cc1 (stereo not drawn)	4	6	6	2	1
CCOC(=O)Cc1csc(NC(=S)NC(=O)CC(C)C)n1	-11	5	6	0	0
Cc1nc(SCc2ccc(Br)cc2)[nH]c(=O)c1C	8	-41*	-18	3	-7
O=C(NCCSCc1c(F)cccc1Cl)c1ccco1	9	-33*	-10	12	1
COc1cccc(C(C#N)N2CCCCC2)c1O (stereo not drawn)	-74*	-1	-3	6	5
O=C1CS(=O)(=O)N(Cc2ccccc2F)c2ccc(Br)cc21	9	/	/	/	16
CCCNC(=O)C(Cc1ccccc1)NC(=O)c1ccccn1 (stereo not drawn)	-56*	-12	1	-1	-7
Cc1cc(C)c2nc3sc(C(=O)N4CCOCC4)c(N)c3cc2c1	?	0	5	38*	-9
N#CC(C(=O)NC1CCCCC1)c1nc2ccccc2nc1N1CCOCC1 (stereo not drawn)	/	22	-1	2	/
O=C(O)CC1S/C(=N/N=C/c2ccc(-c3ccccc3[N+](=O)[O-])o2)NC1=O (stereo not drawn)	18	-1	0	1	-4
Cc1ccc(C)n1-c1nnc(N2CCC(C(=O)Nc3ccccc3Br)CC2)s1	/	4	0	-1	5
O=C(c1ccco1)N1CCC(c2nc3c(nnn3Cc3c(Cl)cccc3Cl)c(=O)[nH]2)CC1	10	9	6	3	5
CN1CCN(CCOCCOc2c(Cl)cc(Cl)cc2Cl)CC1	?	/	/	/	-45
COc1ccc(OC)c(NC(=O)C2CCN(Cc3cnn(-c4ccccc4)c3-n3cccc3)CC2)c1	-65*	7	3	3	-10
Cc1ccc2nc3sc(C(=O)Nc4ccc(N5CCOCC5)cc4)c(N)c3cc2c1	/	-22	-8	39*	/
COc1ccc(S(=O)(=O)c2c(Nc3ccc(C)cc3C)sc(C(=O)c3ccc(F)cc3)c2N)cc1	/	-48*	-3	88*	-7
COc1ccc(CCNc2ncnc3sccc23)cc1OC	15	-39*	-3	25	9
CCCNC(=O)c1onc(CSc2ccccn2)c1C(=O)NCCC	-6	-38*	1	2	12
N#Cc1ccc(-c2ccc(OCC(=O)NCCc3ccccc3)cc2)cc1	15	-48*	-7	36*	-1
Cc1cc(C)n(-c2cc(N3CCN(S(=O)(=O)c4ccc(C)c(C)c4)CC3)ccc2[N+](=O)[O-])n1	21	/	/	/	0
COc1cccc(CN2CCN(CC#Cc3ccccc3)CC2CCO)c1 (stereo not drawn)	-15	0	-3	6	-11
C=Cc1ccc(Cn2c(C(=O)O)c(CNC3CCCCC3)c3ccc(C)cc32)cc1	/	6	-1	-1	3
Cc1ccc(CONC(=O)c2cccc([N+](=O)[O-])c2)cc1	-5	-4	-10	0	4
CN1CCC(=C2c3ccccc3CC(=O)c3sccc32)CC1	-98*	-51*!	-6	7	-21
CCn1c2ccccc2c2cc(CNCCCN3CCOCC3)ccc21	-100*	-8	-4	5	-8
SMILES	DRD3 antagonist	D1 antag	D1 potentiator	D1 ag	D3 ag
CCC(C)(C)NC(=O)CN(C(=O)c1snc(C(N)=O)c1N)c1ccc2nc(C)sc2c1	6	-55*	-5	1	1
CCC(C)NC(=O)c1ccccc1NC(=O)C(C)N(c1ccccc1)S(C)(=O)=O (stereo not drawn)	7	8	0	2	2
C[C@@H]1CCC(=O)N(C[C@@H](C)CSc2ccc(Br)cc2)CC1	6	-51*	-1	-1	0
Cc1nn(C(=O)COc2ccccc2)c(C)c1Sc1ccccc1	/	-65*	-2	110*	-2
Cc1cc(Cl)cc(Br)c1OCCCNCC(C)O (stereo not drawn)	0	-17	-8	10	-1
CCN(CC)C(=O)c1sc2nc(Cc3ccccc3)[nH]c(=O)c2c1C	-18	-4	4	1	5
O=C(CNC1CCCCC1)Nc1cccc(C(F)(F)F)c1	-3	2	-3	2	-5
COc1cc(OC)cc(C(=O)NCC(=O)Nc2ccc(C)c(Cl)c2)c1	-26	7	2	7	-23
COC(=O)c1cccc(C(=O)Oc2cccc(Br)c2)n1	-25	1	-3	3	8
COC(=O)c1cc(C)nc2c1c(=O)nc(SCc1ccccc1F)n2C1CC1	/	-1	-1	0	-9
C[C@H](CSC(=O)c1ccccc1)C(=O)N1C[C@@H](Sc2ccccc2)C[C@H]1C(=O)O	/	/	/	/	2
Cc1c(NC(=O)CSc2nnnn2C)c(=O)n(-c2ccccc2)n1C	12	-35*	13	2	6
CCNC(=O)C1(C)CCCN1C(=O)c1ccc2c(c1)OCO2 (stereo not drawn)	6	/	/	/	87*
CC(=O)c1cccc(NC(=O)C2Cc3c(-c4cccc(F)c4)ccnc3O2)c1 (stereo not drawn)	-1	/	/	/	-3
CCOc1ccc2[nH]c(C)c(CN3CCOCC3)c(=O)c2c1	-12	-20	3	0	-8
COc1cc(NC(=S)NC(=O)CCc2ccccc2)cc(OC)c1	-52*	-4	-9	19	-12
Cc1ccc(NC(=O)c2c(NC(=O)C(F)(F)F)sc3c2CCCCC3)cc1	/	-42*	-2	32*	6
COc1ccc(Nc2nc(-c3cccs3)cs2)c(OC)c1	-51*	10	-10	3	-5
CCCOc1ccc(C2c3c(oc4ccccc4c3=O)C(=O)N2c2nnc(C(C)C)s2)cc1 (stereo not drawn)	/	13	-1	-1	6
CCOC(=O)C1Cc2ccccc2CN1 (stereo not drawn)	-66*	-14	-11	2	-17
O=C(Cn1c(=O)n(-c2ccccc2Cl)c(=O)c2sc3ccccc3c21)NC1CCCCC1	/	0	0	39*	0
